High-throughput results: PubChem BioAssay, National Center for Advancing Translational Sciences (NCATS)
Luc counter – Counterscreen for Luciferase (Kinase-Glo TM) Inhibition; actives 0.28% (n = 200,000); Potency, µM (highest dose often 38.3 µM), for the others: at the top dose activity change, negative = inhibition, hits mostly inhibitors; Kinase-Glo luciferase, ATP luminescence, 8 min; AID 1379, 2008; Luciferin 4-monooxygenase (Photuris pensylvanica), Q27757; also: % is scaled to controls: 0 for no effect and ±100 for the full control effect; nearly all actives have a fitted effect of over 60% in size
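Substrate mix (final 50 mM imidazole pH 7.2, 50 mM KCl, 7 mM MgCl2, 10 uM ATP, 0.01% Tween 20, 0.05% BSA) plus pin-tool compound, then Kinase-Glo detection mix; 8 min ambient, luminescence read.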
Rab9 promoter act – qHTS Assay for Rab9 Promoter Activators | Potency, µM (series often up to 9.22 µM), for the others: at the top dose activation, negative = inhibition, most hits filed as activators | AID 485297, 2010 | actives 2.8% (n = 320,000) | Huh7 Rab9 promoter-luciferase reporter, luminescence, 24 h; also: % of control where 0% means no effect; nearly all actives have a fitted effect of over 60% in size
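Huh7 cells stably carrying Rab9 promoter–luciferase reporter, plated 1500 cells/well, compound added after 2 h and incubated 24 h at 37 °C; luciferase luminescence then read after 10 min with detection reagent.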
SMN2 splice enh – qHTS Assay for Enhancers of SMN2 Splice Variant Expression; actives 2.8% (n = 210,000); AID 1458, 2008; Potency, µM (top dose mostly 46.1 µM), inactives show top-dose activity change, positive = activation, usual class: activators; HEK293 SMN2-luciferase splicing reporter, luminescence, 30-36 h; also: % of control where 0% means no effect; nearly all actives have a fitted effect of over 55% in size
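HEK293 cells carry an SMN2 […]–luciferase reporter in which exon 7 inclusion puts luciferase in frame. Cells were plated 10-12 h before compound addition, then incubated 30-36 h at 37C. ONE-Glo luminescence was read; sodium butyrate at 4.5 mM final served as control.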
NPC1 promoter act – qHTS Assay for NPC1 Promoter Activators; AID 485313, 2010; actives 2.4% (n = 320,000); Huh7 NPC1 promoter luciferase reporter, 24 h; Potency, µM (doses to about 9.22 µM), for the others: at the highest dose activation, hits mostly activators; also: % of control where 0% means no effect; nearly all actives have a fitted effect of over 60% in size
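Luminescence from an NPC1 promoter-driven luciferase reporter in stably transfected Huh7 cells was measured after 24 h compound treatment at 37 °C, followed by 10 min ambient incubation with luciferase detection reagent.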
FLuc counter – qHTS profiling assay for firefly luciferase inhibitor/activator using purifed enzyme and Km concentrations of substrates (counterscreen for miR-21 project); AID 588342, 2011; purified FLuc, Km substrates, luminescence inhibition; Luciferin 4-monooxygenase (Photinus pyralis), P08659; Potency, µM (titrated, usually from 57.5 µM), for inactives: top-dose activity change, negative = inhibition, most hits filed as inhibitors; actives 6.9% (n = 360,000);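 also: plate controls were vehicle for no effect and reference inhibitor for full effect; nearly all actives have a fitted effect of over 55% in size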
Target sequence (P08659 whole entry, looked up): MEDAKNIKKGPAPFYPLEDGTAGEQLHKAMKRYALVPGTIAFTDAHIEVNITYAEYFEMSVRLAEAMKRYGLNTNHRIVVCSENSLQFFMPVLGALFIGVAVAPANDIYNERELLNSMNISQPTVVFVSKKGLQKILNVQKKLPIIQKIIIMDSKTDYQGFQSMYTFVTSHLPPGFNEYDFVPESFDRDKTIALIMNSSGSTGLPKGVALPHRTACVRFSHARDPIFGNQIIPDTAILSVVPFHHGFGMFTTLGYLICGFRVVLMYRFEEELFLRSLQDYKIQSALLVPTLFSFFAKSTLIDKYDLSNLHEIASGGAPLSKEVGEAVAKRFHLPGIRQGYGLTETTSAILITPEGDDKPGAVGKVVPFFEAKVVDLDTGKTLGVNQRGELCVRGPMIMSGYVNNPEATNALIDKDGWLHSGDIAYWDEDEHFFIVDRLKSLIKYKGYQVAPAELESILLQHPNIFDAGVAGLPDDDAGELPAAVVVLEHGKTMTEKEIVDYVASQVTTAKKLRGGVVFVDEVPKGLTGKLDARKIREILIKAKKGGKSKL
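Purified P. pyralis luciferase, 10 nM final, with Km-level 10 uM D-luciferin and 10 uM ATP in 50 mM Tris acetate pH 7.5, 10 mM Mg acetate, 0.01% Tween-20, 0.05% BSA; 6-point qHTS titration about 60 µM downward; luminescence read.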
Starred values were filed as active, the others as inactive; ? = inconclusive; . = not tested or not shown; [ ] = remark or other dose. Hits are enriched below; roughly 7.3% of the tested compounds scored in any of these assays. Calls follow the shape of the dose curve; as a rule, active = well fitted curve in the direction sought with a large enough effect; inconclusive = small, poorly fitted or top-dose-only effect, or another doubt; inactive = no such curve, though single readings can be large; an effect the other way counts as inactive or inconclusive. Potency is read from the fitted curve at half-maximal effect.

SMILES | Luc counter | Rab9 promoter act | SMN2 splice enh | NPC1 promoter act | FLuc counter
O=C(CCN1C(=O)S/C(=C\c2ccc(F)cc2)C1=O)Nc1ccc(C(=O)O)c(O)c1 | . | 13% | . | ? | 2.1µM*
COc1ccc2nc(C)cc(SCC(=O)N/N=C/c3ccccc3)c2c1 | 1% | -4% | 3% | -2% | -2%
NNC(=O)c1cc2ccccc2[nH]1 | -1% | 4% | 20% | -12% | 4%
CC(=O)c1c(C)oc2ccc(N(C(=O)Oc3ccccc3)S(=O)(=O)c3ccc(Cl)cc3)cc12 | . | . | -9% | . | 4%
CC(C)C(C(=O)NC1=NCCS1)c1ccc(Cl)cc1 (stereo unspecified) | 3% | -10% | -20% | -14% | -2%
CC/C(=N\NC(=O)c1cc(C2CC2)[nH]n1)c1ccccc1 | . | ? | . | 3.5µM* | 13µM*
COc1ccc(-n2cc(CN(C)CCO)c(-c3cccc(F)c3)n2)cc1 | ? | 0.63µM* | . | 0.45µM* | 2.1µM*
COc1ccc(Nc2cc(C(=O)N3CCc4ccccc4C3)c3ccccc3n2)c(OC)c1 | -3% | -1% | -9% | -1% | 15µM*
CC(=O)Cc1nsc(Nc2ccc3c(c2)OCCO3)n1 | -20% | 4µM* | 13µM* | 3.5µM* | 24µM*
O=C(NCCSc1ccc(Br)cc1)c1ccccc1 | 0% | 1% | -4% | -2% | -11%
CSc1ccc(/C=C/C(=O)N2CCN(c3ccccn3)CC2)cc1 | . | 0% | . | 4% | 13µM*
Cc1cc(-c2csc(N)n2)c(C)n1Cc1ccco1 | -4% | 0% | ? | 0% | ?
Cc1ccc(N2C(=O)CC(SCC(=O)Nc3ccc(S(N)(=O)=O)cc3)C2=O)cc1 (stereo unspecified) | . | ? | . | ? | 27µM*
COc1cc(/C=N/NC(=O)c2cccc(NC(=O)c3ccccc3Cl)c2)ccc1O | 1% | -5% | -7% | 5% | 15µM*
CCc1ccc(NC(=O)CN2C(C(=O)OC)=C(c3ccccc3)c3ccccc3S2(=O)=O)cc1 | . | . | -3% | . | -3%
C[C@@]1(C(=O)O)NCCc2cc(O)c(O)cc21 | -6% | . | . | . | .
CCn1c(/N=C/c2ccc(OC)cc2O)nc2ccccc21 | . | 9% | . | 0% | 0.95µM*
Cn1c(=O)c2c(nc(SCC(=O)Nc3ccc(F)cc3)n2Cc2ccccc2F)n(C)c1=O | . | . | 4% | . | -6%
Cc1ccccc1NC(=O)c1ccccc1NC(=O)c1cccs1 | . | 0% | . | -2% | ?
COCCCNC(=O)c1c(NC(=O)c2cc(=O)c3ccccc3o2)sc2c1CCCC2 | . | . | . | . | 3%
CCCCC[C@H](O)/C=C/C=C\C/C=C\CCCCCCC(=O)O | 2% | . | -4% | . | .
O=[N+]([O-])c1ccc(/C=N/Nc2nc(-c3ccccc3)c3cc(Br)ccc3n2)o1 | 1% | 11% | -26% | -4% | -4%
COc1cc(C(=O)Nc2cccc(-c3nnc(-c4ccco4)o3)c2)ccc1OC(C)=O | -1% | -1% | 0% | 0% | 15µM*
O=C(c1ccc(F)cc1)c1cc2ccccc2o1 | . | 22% | . | ? | 11µM*
Fc1ccc(C2=CC(c3ccc(F)cc3)n3c(nc4ccccc43)N2)cc1 (stereo unspecified) | . | . | . | . | 11µM*
SMILES | Luc counter | Rab9 promoter act | SMN2 splice enh | NPC1 promoter act | FLuc counter
COCCCNC(=O)Cn1nc(N2CCN(c3ccccc3)CC2)ccc1=O | . | . | . | . | -5%
Cc1ccnc2nc(NC(=O)c3ccccc3Cl)nn12 | . | . | 16% | . | -11%
S[C@@H]1CCCN(Cc2ccccc2)C1 | -1%[7.66 µM] | . | 0%[9.22 µM] | . | .
COc1cccc2cc(CC(=O)c3cc(C)ccc3C)c(=O)oc12 | . | 23% | . | 25% | 15µM*
COc1cccc(-c2cc(C(=O)N3CCOCC3)no2)c1 | . | 1.4µM* | . | 1.3µM* | 8.5µM*
CCOc1ccc(/C=C/C(=O)Oc2ccccc2)cc1 | . | 12% | . | -4% | 1.5µM*
CCCCc1ccc(NC(=O)N[C@@H](CC(C)C)C(=O)O)cc1 | . | -1% | . | -4% | -2%
N#Cc1ccc(C(=O)Nc2nnc(-c3ccco3)o2)cc1 | 6% | 8% | -29% | 2% | ?
